The panel holds about 83,000 compounds, 20% with a hit somewhere; the sample as a whole holds those more often.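 Plates (96-well) were seeded with cells, treated with compound at one concentration, and incubated for 48 hours before percent growth was determined.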 Unmarked numbers belong to inactive results. Activity calls are given as the source filed them. How the source made its calls: active means growth percent below 10; inactive means the rest.

Holding throughout (experiment): NCI-60 one-dose screen, 48 h (100 = growth as untreated, 0 = no growth, -100 = all killed)
In one experiment the test system is SR leukemia. The conditions noted are these: 10 µM.
In a further experiment the test system is RPMI-8226 leukemia. The note with it: 10 µM.
In the next experiment the test system is OVCAR-8 ovarian. The conditions noted are these: 10 µM.
For another experiment, the system named is OVCAR-5 ovarian. The conditions noted are these: 10 µM.
Another experiment concerns OVCAR-4 ovarian. The conditions noted are these: 10 µM.
A further experiment relates to SK-OV-3 ovarian. The conditions noted are these: 10 µM.
The next experiment relates to IGROV1 ovarian. The note with it: 10 µM.
In a further experiment the test system is OVCAR-3 ovarian. The conditions noted are these: 10 µM.
A further experiment relates to HS 578T breast. The conditions noted are these: 10 µM.
The next experiment deals with NCI/ADR-RES ovarian. The note with it: 10 µM.
For another experiment, the system named is T-47D breast. The conditions noted are these: 10 µM.
A further experiment relates to SW-620 colon. The note with it: 10 µM.
For another experiment, the system named is MCF7 breast. The note with it: 10 µM unless noted.
A further experiment relates to HCT-116 colon. The note with it: 10 µM.
In the next experiment the test system is HCC-2998 colon. The conditions noted are these: 10 µM.
In a further experiment the test system is MDA-MB-435 melanoma. The note with it: 10 µM.
A further experiment relates to KM12 colon. The note with it: 10 µM.
Another experiment has as its system BT-549 breast. The note with it: 10 µM.

For `Cc1ccc(CCCC(=O)O)c(C)c1`, the growth in the experiment on SR leukemia was 96.7%; in the experiment on RPMI-8226 leukemia, 97.8%; with OVCAR-8 ovarian, 97.4%; in the experiment with OVCAR-5 ovarian, 94.5%; in the experiment with OVCAR-4 ovarian it was 97.6%; with SK-OV-3 ovarian, 97.7%. Further, the growth is 108% in the experiment with IGROV1 ovarian; 108% with OVCAR-3 ovarian; 108% in the experiment on HS 578T breast; 107% with NCI/ADR-RES ovarian; 95.2% in the experiment on T-47D breast; 99.7% in the experiment with SW-620 colon. Further, the growth was 105% in the experiment with MCF7 breast, 103% in the experiment on HCT-116 colon and 118% in the experiment with HCC-2998 colon.
As for `CC(CC(=O)c1ccccc1)c1ccccc1` (stereo not given), the growth was 101% with SR leukemia; 104% in the experiment with RPMI-8226 leukemia; 102% in the experiment on OVCAR-8 ovarian; 113% with OVCAR-5 ovarian; 109% in the experiment with OVCAR-4 ovarian; 127% in the experiment with SK-OV-3 ovarian. The growth in the experiment on IGROV1 ovarian is 101%; with OVCAR-3 ovarian, 116%; in the experiment with HS 578T breast, 118%; in the experiment on NCI/ADR-RES ovarian, 118%; in the experiment with T-47D breast, 104%; in the experiment on MDA-MB-435 melanoma, 99.8%. Also, the growth in the experiment with SW-620 colon is 102%; in the experiment on MCF7 breast, 105%; with HCT-116 colon, 106%; with KM12 colon, 113%.
Turning to `O=C(/C=C/C(=O)c1ccccc1)c1ccccc1`, the growth in the experiment with SR leukemia was 71.3%; with RPMI-8226 leukemia it was 80.8%; in the experiment with OVCAR-8 ovarian, 110%; in the experiment on OVCAR-5 ovarian, 115%; with OVCAR-4 ovarian it was 108%; with SK-OV-3 ovarian, 115%. In addition, the growth in the experiment on IGROV1 ovarian is 113%; in the experiment on OVCAR-3 ovarian, 102%; with NCI/ADR-RES ovarian, 114%; in the experiment with T-47D breast it was 92.4%; with MDA-MB-435 melanoma, 100%; with MCF7 breast, 75.2%. Besides, the growth with HCT-116 colon is 87.6%; with HCC-2998 colon it was 107%; in the experiment on KM12 colon, 111%.
In the case of `O=[N+]([O-])c1ccc(Cl)c(S(=O)(=O)O)c1`, the growth is 89.2% in the experiment with SR leukemia; 100% with RPMI-8226 leukemia; 104% in the experiment on OVCAR-8 ovarian; 105% in the experiment on OVCAR-5 ovarian; 111% in the experiment with OVCAR-4 ovarian; 110% with SK-OV-3 ovarian. Further, the growth is 123% in the experiment on IGROV1 ovarian; 106% in the experiment on OVCAR-3 ovarian; 104% in the experiment with HS 578T breast; 108% in the experiment with NCI/ADR-RES ovarian; 103% in the experiment on T-47D breast; 107% in the experiment with SW-620 colon. Moreover, the growth is 98.4% in the experiment with MCF7 breast, 104% in the experiment on HCT-116 colon, 102% in the experiment on HCC-2998 colon and 105% in the experiment on KM12 colon.
In the case of `CCOc1ccc2[nH]c(=S)sc2c1`, the growth in the experiment with SR leukemia is 97.7%; in the experiment with RPMI-8226 leukemia it was 97.1%; in the experiment on OVCAR-8 ovarian, 96.4%; with OVCAR-5 ovarian, 97.6%; in the experiment on OVCAR-4 ovarian, 108%; with SK-OV-3 ovarian, 105%. Further, the growth in the experiment on IGROV1 ovarian was 88.5%; in the experiment with OVCAR-3 ovarian it was 117%; in the experiment on NCI/ADR-RES ovarian it was 104%; with T-47D breast it was 94.5%; in the experiment on BT-549 breast it was 107%; with MDA-MB-435 melanoma, 99.3%. Besides, the growth with SW-620 colon was 102%; in the experiment on MCF7 breast, 102%; in the experiment with HCT-116 colon, 105%; in the experiment on HCC-2998 colon, 97.9%; in the experiment with KM12 colon, 116%.
In the case of `CCC(C)(C)C1CCC(O)CC1` (stereo not given), the growth is 102% in the experiment on SR leukemia; 101% in the experiment on RPMI-8226 leukemia; 102% in the experiment with OVCAR-8 ovarian; 92.5% in the experiment with OVCAR-5 ovarian; 107% in the experiment on OVCAR-4 ovarian; 103% in the experiment with SK-OV-3 ovarian. Further, the growth in the experiment on IGROV1 ovarian is 107%; in the experiment with OVCAR-3 ovarian, 104%; with NCI/ADR-RES ovarian it was 96.7%; in the experiment with T-47D breast, 97.5%; with BT-549 breast, 96.6%; in the experiment on MDA-MB-435 melanoma, 112%. In addition, the growth is 101% with SW-620 colon, 104% in the experiment on MCF7 breast, 98.9% in the experiment on HCT-116 colon and 96% with KM12 colon.
`Cc1ccc(Cl)cc1NC(=O)N(C)CCO`: the growth is 113% in the experiment with SR leukemia; 97.4% in the experiment on RPMI-8226 leukemia; 112% with OVCAR-8 ovarian; 111% in the experiment on OVCAR-5 ovarian; 136% in the experiment on OVCAR-4 ovarian; 114% with SK-OV-3 ovarian. The growth in the experiment with IGROV1 ovarian was 93%; in the experiment with OVCAR-3 ovarian, 130%; with NCI/ADR-RES ovarian, 112%; in the experiment with T-47D breast it was 104%; with BT-549 breast, 116%; in the experiment on MDA-MB-435 melanoma it was 117%. Besides, the growth with SW-620 colon was 137%; in the experiment with MCF7 breast, 88.7%; in the experiment on HCT-116 colon it was 112%; in the experiment on HCC-2998 colon, 104%; in the experiment with KM12 colon it was 120%.
On to `O=c1cc(-c2ccccc2)[nH]c2c1CCCC2`, for which the growth with SR leukemia is 30.5%; in the experiment on RPMI-8226 leukemia, 21.3%; in the experiment with OVCAR-8 ovarian, 39.7%; with OVCAR-5 ovarian, 39.3%; in the experiment with OVCAR-4 ovarian it was 49.8%; in the experiment on SK-OV-3 ovarian it was 25.8%. Besides, the growth in the experiment on IGROV1 ovarian was 44.3%; in the experiment with OVCAR-3 ovarian, 15.9%; with NCI/ADR-RES ovarian it was -40.8% (active); with T-47D breast, 22.8%; in the experiment on BT-549 breast it was 53.7%; with MDA-MB-435 melanoma it was -12.9% (active). The growth in the experiment with SW-620 colon is 24.2%; with MCF7 breast, 17.2%; in the experiment on HCT-116 colon it was 27.9%; in the experiment with HCC-2998 colon, 40%.
For `CCC(=O)Oc1ccc(OC)cc1`, the growth in the experiment with SR leukemia is 92.6%; in the experiment on RPMI-8226 leukemia, 128%; in the experiment with OVCAR-8 ovarian, 108%; with OVCAR-5 ovarian it was 102%; in the experiment on OVCAR-4 ovarian, 114%; in the experiment on SK-OV-3 ovarian, 101%. Moreover, the growth was 93.1% in the experiment with IGROV1 ovarian; 103% in the experiment with OVCAR-3 ovarian; 106% with NCI/ADR-RES ovarian; 101% in the experiment on T-47D breast; 102% in the experiment with SW-620 colon; 102% with MCF7 breast. Besides, the growth in the experiment on HCT-116 colon was 107%; with HCC-2998 colon, 114%; in the experiment with KM12 colon, 106%.
As for `CCCC1(c2ccccc2)NC(=O)NC1=O` (stereo not given), the growth was 126% with SR leukemia; 101% in the experiment with RPMI-8226 leukemia; 111% in the experiment on OVCAR-8 ovarian; 103% with OVCAR-5 ovarian; 104% in the experiment with OVCAR-4 ovarian; 99.7% with SK-OV-3 ovarian. The growth is 128% in the experiment with IGROV1 ovarian; 108% with OVCAR-3 ovarian; 109% with NCI/ADR-RES ovarian; 106% in the experiment on T-47D breast; 106% with BT-549 breast; 113% in the experiment with MDA-MB-435 melanoma. The growth with SW-620 colon was 111%; in the experiment on MCF7 breast, 98.6%; with HCT-116 colon, 99.3%; in the experiment with HCC-2998 colon it was 100%; in the experiment with KM12 colon it was 110%.

The values are drawn from PubChem BioAssay (NCI).
